From PubChem BioAssay
Sampled rows, rich in hits. Any-hit rate of the full collection: about 2.2%.
FUS yeast rescue: FUS proteinopathy suppression in yeast; S. cerevisiae FUS-expressing, growth rescue, OD600, 24 h; Potency, µM (titrated, usually from 76.6 µM), actives largely listed as activators; 0.24% of 390,000 active; AID 1347120; further: nearly all actives have a fitted effect of over 55% in size
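Yeast expressing FUS under galactose induction, OD 0.005 in 2% galactose medium; compounds in a dilution series, 24 h at 30C. Growth rescue by absorbance at 600 nm; CP55940 positive control, DMSO negative.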
Mito fusion yeast: blocks mitochondrial division or promotes mitochondrial fusion. S. cerevisiae fusion-defective mutant growth rescue, CellTiterGlo 48 h. Potency, µM (top dose mostly 46.1 µM), usual class: activators. 0.23% of 320,000 active; further: nearly all actives have a fitted effect of over 45% in size
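Growth-rescue viability read-out: after 48 h at the non-permissive 37C in glycerol/ethanol YPEG, yeast mitochondrial fusion mutants are measured by CellTiterGlo luminescence; compounds (23 nl pinned per well) restoring growth score as division inhibitors or fusion activators.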
TDP43 rescue: TDP-43 toxicity inhibition in yeast | TDP-43 expressing yeast growth rescue, BacTiter-Glo, 24 h | AID 652104 | Potency, µM (doses to about 46.1 µM), usual class: activators | 1.8% of 410,000 active; further: nearly all actives have a fitted effect of over 50% in size
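Luminescence from BacTiter-Glo reports growth of TDP-43-expressing yeast after 24 hr at 30 deg C with compound. Cells were raffinose-pregrown to mid-log, then seeded in galactose medium at OD600=0.02.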
Abeta rescue: A-beta toxicity reversal in yeast | yeast expressing A-beta42, growth rescue, OD600, 48 h; response scale: 0% DMSO, 100% iron-clioquinol control | Potency, µM (highest dose often 46.1 µM), most hits filed as activators | 0.063% of 410,000 active | AID 1347071; further: nearly all actives have a fitted effect of over 55% in size
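Growth rescue measured by 600 nm absorbance after 48 h yeast culture at 30 C with compound. Values normalized between DMSO and an equimolar ferric chloride plus clioquinol control.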
aSyn rescue: inhibitors of alpha-synuclein toxicity in yeast; AID 652106; Yeast expressing alpha-synuclein, growth rescue, BacTiter-Glo, 24 h; Potency, µM (series often up to 46.1 µM), hits mostly activators; 0.14% of 370,000 active; further: nearly all actives have a fitted effect of over 65% in size
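Readout is rescue of growth in alpha-synuclein-expressing yeast, so inhibitors of toxicity appear as activators. Growth after 24 hr at 30 deg C in galactose medium is quantified by luminescence.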
Of the large screens only hits and unclear results are named; the others gave an inactive call; ! = not active in a repeat. The call rests on the fitted dose curve; in most records, active means well fitted curve in the direction sought with a large enough effect; inconclusive means small, poorly fitted or top-dose-only effect, or another doubt; inactive means no such curve, though single readings can be large; an effect the other way counts as inactive or inconclusive.

Cc1cccc(OC(=O)n2c(=S)oc3cc(Cl)ccc32)c1	Mito fusion yeast inconclusive (no result: FUS yeast rescue)
C[C@]12CC[C@H](O)CC1=CC[C@@H]1[C@@H]2CC[C@]2(C)C(=O)CC[C@@H]12	TDP43 rescue 15.8µM, aSyn rescue inconclusive (no result: Mito fusion yeast)
C[C@H]1COC(=O)[C@@H](Cc2ccc(F)cc2)CC/C=C/C[C@@H](CC(=O)N(CCO)Cc2ccccc2)C(=O)N1	TDP43 rescue inconclusive (no result: Mito fusion yeast)
CCC1(C)CC(C(N)=S)CCO1 (configuration not stated)	none
Nc1ccc2c(c1)Cc1ccccc1-2	none
COc1ccc(-c2coc3c(C(=O)Nc4cc(OC)c(OC)c(OC)c4)cccc23)c(C)c1	TDP43 rescue inconclusive (no result: Mito fusion yeast)
CCCCC[C@@H]1CCCCC[C@@H](O)C[C@@H](O)[C@H](O)/C=C/C(=O)O1	none (no result: Mito fusion yeast)
Cc1cc(N(C)C)ccc1N=Nc1ccc(N)cc1	TDP43 rescue 13µM (no result: Mito fusion yeast)
Cc1cccc(OCCn2c(=O)oc3ccc(C)cc32)c1	TDP43 rescue 14µM
COc1ccc(Cn2c(O)c(/C=N/NC(=O)c3ccccc3)c(=O)[nH]c2=O)cc1	none
CCC(C)NC(=O)CCC(=O)OC1O[C@H]2OC3(C)CC[C@H]4[C@H](C)CCC(C1C)C24OO3 (some centres not stated)	TDP43 rescue 35.5µM
CCOC(=O)c1c(-n2c(C)cc(C=C3C(=O)NC(=S)NC3=O)c2C)sc2c1CCCC2	TDP43 rescue 18µM
O=C(C[C@H]1C=C[C@H](NC(=O)Nc2ccccc2F)[C@@H](CO)O1)NCc1ccc(-c2ccccc2)cc1	aSyn rescue inconclusive (no result: Mito fusion yeast)
CC(C)(C)NC(=O)C1CC2CCCCC2CN1 (configuration not stated)	Mito fusion yeast 3.5µM
Cc1cccc(OCCn2cccc2/C=C2/C(=O)NC(=O)N(Cc3ccco3)C2=O)c1	none
O=P(Nc1cccc(F)c1)(Oc1ccccc1F)Oc1ccccc1F	Abeta rescue inconclusive, aSyn rescue 17.8µM
O=C(CN1C(=O)CN=C(c2ccccc2)c2ccccc21)Nc1cccc(C(F)(F)F)c1	FUS yeast rescue inconclusive, TDP43 rescue 35.5µM (no result: Mito fusion yeast, aSyn rescue)
C=CCOC(Cn1ccnc1)c1ccc(Cl)cc1Cl (configuration not stated)	Mito fusion yeast 25µM, TDP43 rescue 11µM, aSyn rescue inconclusive
Cc1ccc(NC(=O)CN2C(=O)CN=C(c3ccccc3)c3ccccc32)cc1	none (no result: aSyn rescue)
COc1cc(C=C2C(=O)NC(=O)NC2=O)ccc1OCc1ccc([N+](=O)[O-])cc1	TDP43 rescue 11µM
NC(CCc1ccccc1)c1csc(NC(=O)Nc2ccccc2Oc2ccccc2)n1 (configuration not stated)	FUS yeast rescue inconclusive (no result: Mito fusion yeast)
Nc1ccc2c(c1)Cc1cc([N+](=O)[O-])ccc1-2	TDP43 rescue 8.9µM, aSyn rescue inconclusive
c1ccc(-c2ccc(C(c3ccccc3)n3ccnc3)cc2)cc1 (configuration not stated)	Mito fusion yeast 14.1µM, TDP43 rescue 6.31µM, aSyn rescue inconclusive
O=C(Nc1ccc(Cl)cc1)Nc1nccs1	TDP43 rescue 20µM
COc1ccc(C(=O)Nc2ccc(Cl)cc2C(=O)c2ccccc2)c(OC)c1	FUS yeast rescue inconclusive (no result: Mito fusion yeast, aSyn rescue)
COc1cccc(N2CCN(C(=O)C3CCCN(S(=O)(=O)c4ccc5c(c4)oc(=O)n5C)C3)CC2)c1 (configuration not stated)	Mito fusion yeast inconclusive
c1ccc(N2CCN(c3ncnc4c3nc3n4CCCCC3)CC2)cc1	TDP43 rescue 14.1µM (no result: Mito fusion yeast, aSyn rescue)
CN(N=O)c1ccc(O)c(O)c1	Mito fusion yeast inconclusive (no result: FUS yeast rescue, TDP43 rescue, Abeta rescue)
Cc1ccccc1-c1ccc2n1Cc1cnnn1-c1ccccc1-2	TDP43 rescue 13µM (no result: Mito fusion yeast)
O=C1NC(=O)C(=Cc2ccc(Oc3ccc([N+](=O)[O-])cc3)cc2)C(=O)N1	TDP43 rescue 16µM
O=C1NCN(c2ccccc2)C12CCN(C(c1cc3ccccc3o1)c1nnnn1C1CCCCC1)CC2 (configuration not stated)	FUS yeast rescue 11.2µM (no result: Mito fusion yeast)
C[C@@H]1CC[C@H]2[C@@H](C)C(=O)O[C@@H]3O[C@@]4(C)CC[C@@H]1[C@]32OO4	TDP43 rescue 4.47µM
O=C(O)C1(Br)CC12c1ccccc1-c1ccccc12 (configuration not stated)	TDP43 rescue 13µM (no result: FUS yeast rescue, Mito fusion yeast)
COc1ccc(S(=O)(=O)N(C)C[C@H]2OCCCC[C@@H](C)Oc3ccc(N(C)C)cc3C(=O)N([C@H](C)CO)C[C@@H]2C)cc1	none (no result: Mito fusion yeast)
O=C(COc1ccc(Cl)cc1)N1CCN(Cc2ccccc2)CC1	none
COc1cc(Cn2c(=O)oc3ccc(C)cc32)ccc1OC(C)C	TDP43 rescue 35.5µM
CCC1(OC(=O)CN)C(=O)OCc2c1cc1n(c2=O)Cc2cc3ccccc3nc2-1 (configuration not stated)	Mito fusion yeast 0.794µM
COc1c(C)cc(Br)cc1C(=O)Nc1ccc(-c2nc3ncccc3o2)cc1	TDP43 rescue inconclusive (no result: Mito fusion yeast, aSyn rescue)
O=S(=O)(c1ccccc1C(F)(F)F)N1CCN(c2ncnc3sccc23)CC1	TDP43 rescue 13µM (no result: Mito fusion yeast)
Cn1c(=O)oc2cc(S(=O)(=O)N3CCC(C(=O)N4CCN(c5ccc(F)cc5)CC4)CC3)ccc21	aSyn rescue inconclusive
Cc1ccc(-c2ccc3c(c2)O[C@H](CN(C)C(=O)CC2CC2)[C@H](C)CN([C@@H](C)CO)S3(=O)=O)cc1	TDP43 rescue inconclusive (no result: Mito fusion yeast)
O=C(Oc1ccc([N+](=O)[O-])cc1)N1CCN(/[N+]([O-])=N/Oc2ccc([N+](=O)[O-])cc2[N+](=O)[O-])CC1	none (no result: FUS yeast rescue, Mito fusion yeast, TDP43 rescue, Abeta rescue)
COc1ccc(C=C2C(=O)NC(=S)NC2=O)cc1OC	none (no result: Mito fusion yeast)
Cc1cccc(-n2c(-c3cccs3)nc3ccccc3c2=O)c1	TDP43 rescue 20µM
CCOc1ccc(-c2nc(CSCC(=O)NCCc3ccc(OCC)c(OCC)c3)c(C)o2)cc1	TDP43 rescue inconclusive (no result: Mito fusion yeast, aSyn rescue)
COc1ccc(C/C(=N\OC(C)=O)c2ccc(OC)cc2)cc1	TDP43 rescue inconclusive
C#CCCC[C@@H]1OC(=O)CNC(=O)C([C@@H](C)CC)NC(=O)[C@@H]2CCCN2C(=O)C([C@@H](C)CC)OC(=O)[C@H](Cc2ccccc2)N(C)C(=O)[C@H](C(C)C)NC(=O)C1(C)C (some centres not stated)	FUS yeast rescue 7.9µM (no result: Mito fusion yeast)
COc1ccccc1C(=O)Nc1nnc(-c2ccc(Cl)cc2)o1	TDP43 rescue 12.6µM
